# Results reported in PubChem BioAssay.
# A number with no mark means an inactive call. Calls of active or inactive are those of the source. No stated cut-off is given here; in the data, active means fold change permeability below about 0.7 or above about 1.3; inactive means in between.
# Assay: compounds altering in vitro BBB leakiness – cell-based, FITC-avidin fluorescence, HTS, primary screen (AID 1963498); further: test concentration not given here
# Conditions: brain endothelial barrier, actives lie on both sides
row,Structure (SMILES),fold change permeability
1,CC1(C)CCC(NC(=O)[C@@H](N)CCC(=O)O)CC1,0.9
2,OC[C@H]1O[C@@H](n2cnc3c(N[C@H]4CCC[C@@H]4O)ncnc32)[C@H](O)[C@@H]1O,1
3,CN1CCC(=C2c3ccccc3C=Cc3ccccc32)CC1,1.1
4,c1ccc(-c2ccccn2)nc1,1
5,COC(=O)[C@@H](N)Cc1ccc(O)c(O)c1,1
6,NC1(C(=O)O)CCCCC1,1
7,COc1ccc(-c2cc3ncc(C)n3c(Nc3ncccc3C(N)=O)n2)cc1OC,1.6 (active)
8,COc1cc(C(O)C(=O)O)ccc1O (stereo not given),1
9,CCCN(CC1CC1)c1nc(C)nc(Nc2c(Cl)cc(Cl)cc2Cl)c1Cl,1.3 (active)
10,Fc1ccc(-c2ccc(Nc3nc(Cl)nc(Cl)n3)cc2)cc1,0.9
11,COc1cc(NS(C)(=O)=O)ccc1Nc1c2ccccc2nc2ccccc12,1.2
12,CCCC(CCC)C(=O)OC1CC2CCC(C1)[N+]2(C)C (stereo not given),0.9
13,Cc1[nH]c(=O)c(C#N)cc1-c1ccncc1,0.8
14,N[C@@H](Cn1ccc(=O)c(O)c1)C(=O)O,1.8 (active)
15,C[n+]1ccccc1CC(=O)c1ccc(Br)cc1,0.9
16,CC[N+](CC)(CC)CCOc1cccc(OCC[N+](CC)(CC)CC)c1OCC[N+](CC)(CC)CC,0.8
17,Cn1ccc2cc(NC(=O)Nc3cccnc3)ccc21,1.2
18,O=C(O)c1ccc(-c2ccc(/C=C3\SC(=S)N(Cc4ccccc4)C3=O)o2)cc1,2 (active)
19,O=c1[nH]c(=O)c2nc3ccccc3nc2[nH]1,1.3 (active)
20,C[C@]12C=CC(=O)C=C1CC[C@H]1[C@@H]3C[C@@H](O)[C@](O)(C(=O)CO)[C@@]3(C)C[C@H](O)[C@@]12F,1.4 (active)

row,Structure (SMILES),fold change permeability
1,CN1CCc2cccc3c2[C@H]1Cc1ccc(O)c(O)c1-3,1
2,O=C(O)C1=CCCN(CCON=C(c2ccccc2)c2ccccc2)C1,1.1
3,CCCC(CCC)C(=O)O,1.1
4,CC1(C)NC(=O)N(c2ccc([N+](=O)[O-])c(C(F)(F)F)c2)C1=O,1.1
5,C=C1CCN([C@H](C)[C@](O)(Cn2cncn2)c2ccc(F)cc2F)CC1,1.4 (active)
6,O=C(C1CCCCC1)N1CC(=O)N2CCc3ccccc3C2C1 (stereo not given),1.2
7,COc1ccc(CCN(C)CCc2ccc(OC)c(OC)c2)cc1OC,2 (active)
8,Cc1cc(C)nc(SCC(=O)Nc2ncc(Cc3cccc4ccccc34)s2)n1,1.4 (active)
9,CN(C)CCCN1c2ccccc2Sc2ccc(Cl)cc21,1.1
10,CCN(CC)C(=S)SSC(=S)N(CC)CC,1.7 (active)
11,Cc1cc(C)c(/C=C2\C(=O)Nc3ccccc32)[nH]1,23.2 (active)
12,O=C(c1ccoc1)N1CCN(c2cc(-c3ccco3)nc3cc(-c4ccccc4)nn23)CC1,1.2
13,CN1Cc2c(N)cccc2C(c2ccccc2)C1 (stereo not given),1
14,NCc1c[nH]c(=S)n1[C@H]1CCc2c(F)cc(F)cc2C1,1.4 (active)
15,Nc1ccc(CCNc2ncnc3c2ncn3C2OC(CO)C(O)C2O)cc1 (stereo not given),1
16,Cc1cccc(/C=C/c2ccccc2)n1,1.2
17,CCN(CC)CC#CCOC(=O)C(O)(c1ccccc1)C1CCCCC1 (stereo not given),1.3 (active)
18,CC(C)CN(C[C@@H](O)[C@H](Cc1ccccc1)NC(=O)O[C@H]1CO[C@H]2OCC[C@H]21)S(=O)(=O)c1ccc(N)cc1,1.4 (active)
19,O=C1c2c(O)ccc(O)c2C(=O)c2c(NCCNCCO)ccc(NCCNCCO)c21,0.8
20,NC(=O)c1ccccc1,1.2
